Experimental findings from PubChem BioAssay are described below.

The source made the active and inactive calls.

Assay [1] in a line: binders of probe aFSTL3 on microarray, primary screen, stem cell growth factor project, biochemical, small-molecule microarray, fluorescence 635/667 (AID 1064).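 Further: measures binding of the biotinylated anti-FSTL3 antibody to printed compounds.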 Conditions: higher = more signal.
Assay [2] in a line: binders from COS7 lysate, DM2A8 probe, primary screen, torsin A project, cell lysate, small-molecule microarray, fluorescence 635/667 (AID 1065). To be noted: higher = more signal, COS7 lysate expressing mutant human TOR1A.
A short description of assay [3]: binders of probe aFGF2 on microarray, primary screen, stem cell growth factor project, biochemical, small-molecule microarray, fluorescence 635/667 (AID 1067).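 Further: measures binding of biotinylated aFGF2 protein to printed compounds on slides; z-score merges feature fluorescence and signal-to-noise across triplicate slides.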 Conditions: higher = more signal.
A short description of assay [4]: binders of probe aFGF10 on microarray, primary screen, stem cell growth factor project, biochemical, small-molecule microarray, fluorescence 635/667 (AID 1071).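 Further: score merges 667 nm spot intensity and signal to noise from triplicate slides.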 Conditions: higher = more signal.
Assay [5] addresses Neurogenic locus notch homolog protein 2 (Homo sapiens) (UniProt Q04721). In words: Notch2 binders on small-molecule microarrays, primary screen, biochemical, small-molecule microarray, 635 nm fluorescence, stem cell growth factors (AID 1073). To be noted: Notch2 binding, higher = more signal.
The target of assay [6] is Pro-neuregulin-1, membrane-bound isoform (Homo sapiens) (UniProt Q02297). In words: NRG1 binders on small-molecule microarrays, primary screen, psychiatric disease protein project, biochemical, small-molecule microarray, fluorescence 635/667 (AID 1075).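 Further: score combines 667 nm spot fluorescence with signal to noise.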 To be noted: NRG1 binding, 635 nm fluorescence, higher = more signal.
Assay [7] deals with Neuregulin-1 EGF-like domain. In words: binders of neuregulin-1 EGF-like domain, primary screen, biochemical, small-molecule microarray, 635 nm fluorescence (AID 1081).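 Further: binding of the protein to compounds printed on small-molecule microarray slides.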 To be noted: small-molecule microarray binding, higher = more signal.
Assay [8] is described as follows: FRG1 promoter luciferase signal modulators, primary screen, FRG1 inhibition for FSHD, cell-based, C2C12 myotubes, firefly/Renilla luciferase, luminescence (AID 1084). To be noted: higher = more signal, called active from +8 up or from −8 down.
Assay [9] is described as follows: binders of probe aFST on microarray, primary screen, stem cell growth factor project, biochemical, small-molecule microarray, fluorescence 635/667 (AID 1086).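 Further: score merges 667 nm fluorescence with signal-to-noise of each printed compound spot.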 Conditions: higher = more signal.
Assay [10] is described as follows: binders of probe aHhip on microarray, primary screen, stem cell growth factor project, biochemical, small-molecule microarray, fluorescence 635/667 (AID 1087).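 Further: score merges spot fluorescence at 667nm with spot signal to noise ratio.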 To be noted: higher = more signal.

Sequence of Neurogenic locus notch homolog protein 2 (Homo sapiens) (Q04721 whole entry, looked up, canonical isoform): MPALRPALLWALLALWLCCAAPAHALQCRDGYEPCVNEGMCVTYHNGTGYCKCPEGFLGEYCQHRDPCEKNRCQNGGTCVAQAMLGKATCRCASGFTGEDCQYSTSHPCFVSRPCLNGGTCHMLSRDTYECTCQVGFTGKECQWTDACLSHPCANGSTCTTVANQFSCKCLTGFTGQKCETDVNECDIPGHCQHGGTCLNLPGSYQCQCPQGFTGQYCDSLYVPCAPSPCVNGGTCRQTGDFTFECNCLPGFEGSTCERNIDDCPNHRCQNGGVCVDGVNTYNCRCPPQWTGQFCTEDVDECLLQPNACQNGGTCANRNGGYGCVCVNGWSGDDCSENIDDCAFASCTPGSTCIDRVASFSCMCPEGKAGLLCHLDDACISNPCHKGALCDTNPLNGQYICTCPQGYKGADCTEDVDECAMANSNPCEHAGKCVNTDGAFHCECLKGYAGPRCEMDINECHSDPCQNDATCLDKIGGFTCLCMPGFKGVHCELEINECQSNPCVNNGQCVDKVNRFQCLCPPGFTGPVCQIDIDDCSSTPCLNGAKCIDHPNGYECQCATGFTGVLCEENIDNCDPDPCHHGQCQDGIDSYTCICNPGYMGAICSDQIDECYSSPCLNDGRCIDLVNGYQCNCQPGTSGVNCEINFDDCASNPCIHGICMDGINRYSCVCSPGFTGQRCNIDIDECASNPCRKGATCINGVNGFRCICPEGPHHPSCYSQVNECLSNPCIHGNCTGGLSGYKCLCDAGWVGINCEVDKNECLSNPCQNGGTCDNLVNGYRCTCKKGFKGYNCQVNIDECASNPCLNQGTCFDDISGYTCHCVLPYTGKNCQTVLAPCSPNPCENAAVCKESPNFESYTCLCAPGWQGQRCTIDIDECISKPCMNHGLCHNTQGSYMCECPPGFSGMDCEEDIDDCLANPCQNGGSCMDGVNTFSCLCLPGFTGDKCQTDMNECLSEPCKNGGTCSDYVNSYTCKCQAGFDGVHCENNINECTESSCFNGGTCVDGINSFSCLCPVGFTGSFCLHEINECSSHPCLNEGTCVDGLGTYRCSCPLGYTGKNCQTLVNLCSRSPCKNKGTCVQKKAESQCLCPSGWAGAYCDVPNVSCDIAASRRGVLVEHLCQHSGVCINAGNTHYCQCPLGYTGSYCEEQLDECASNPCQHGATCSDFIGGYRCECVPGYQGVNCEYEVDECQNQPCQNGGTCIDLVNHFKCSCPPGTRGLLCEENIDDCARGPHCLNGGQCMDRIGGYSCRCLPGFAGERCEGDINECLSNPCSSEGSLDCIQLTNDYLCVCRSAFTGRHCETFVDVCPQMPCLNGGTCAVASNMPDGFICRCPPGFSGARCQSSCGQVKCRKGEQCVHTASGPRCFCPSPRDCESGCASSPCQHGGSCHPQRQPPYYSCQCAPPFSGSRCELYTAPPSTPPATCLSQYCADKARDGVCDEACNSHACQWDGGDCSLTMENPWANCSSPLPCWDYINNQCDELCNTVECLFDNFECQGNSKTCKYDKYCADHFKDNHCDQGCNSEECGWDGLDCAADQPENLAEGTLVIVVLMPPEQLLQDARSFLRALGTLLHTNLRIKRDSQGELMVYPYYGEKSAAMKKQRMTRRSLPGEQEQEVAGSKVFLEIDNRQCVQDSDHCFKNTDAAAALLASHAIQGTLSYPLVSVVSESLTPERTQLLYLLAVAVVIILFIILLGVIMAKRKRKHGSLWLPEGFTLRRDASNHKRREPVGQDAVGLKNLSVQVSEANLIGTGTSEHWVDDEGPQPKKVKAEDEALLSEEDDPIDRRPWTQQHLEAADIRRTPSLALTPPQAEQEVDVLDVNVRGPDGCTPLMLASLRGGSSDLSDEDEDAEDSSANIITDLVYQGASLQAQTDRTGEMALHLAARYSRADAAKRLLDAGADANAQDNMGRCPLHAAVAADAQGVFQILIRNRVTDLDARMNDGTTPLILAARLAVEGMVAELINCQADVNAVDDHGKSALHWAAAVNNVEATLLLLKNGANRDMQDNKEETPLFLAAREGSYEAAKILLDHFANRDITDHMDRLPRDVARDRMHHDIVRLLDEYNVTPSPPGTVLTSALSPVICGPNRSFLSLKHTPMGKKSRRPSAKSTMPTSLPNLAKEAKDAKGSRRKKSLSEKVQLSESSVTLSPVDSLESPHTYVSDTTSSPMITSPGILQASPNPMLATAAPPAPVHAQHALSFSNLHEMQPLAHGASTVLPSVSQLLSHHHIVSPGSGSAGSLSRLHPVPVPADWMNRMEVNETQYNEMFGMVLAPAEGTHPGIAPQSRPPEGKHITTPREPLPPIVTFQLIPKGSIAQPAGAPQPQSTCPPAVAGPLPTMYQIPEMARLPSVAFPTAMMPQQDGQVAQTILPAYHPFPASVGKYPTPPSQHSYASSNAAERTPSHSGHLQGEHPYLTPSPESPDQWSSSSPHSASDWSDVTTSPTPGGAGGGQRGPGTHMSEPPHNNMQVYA
Sequence of Pro-neuregulin-1, membrane-bound isoform (Homo sapiens) (Q02297 whole entry, looked up, the tested form may be a part, canonical isoform): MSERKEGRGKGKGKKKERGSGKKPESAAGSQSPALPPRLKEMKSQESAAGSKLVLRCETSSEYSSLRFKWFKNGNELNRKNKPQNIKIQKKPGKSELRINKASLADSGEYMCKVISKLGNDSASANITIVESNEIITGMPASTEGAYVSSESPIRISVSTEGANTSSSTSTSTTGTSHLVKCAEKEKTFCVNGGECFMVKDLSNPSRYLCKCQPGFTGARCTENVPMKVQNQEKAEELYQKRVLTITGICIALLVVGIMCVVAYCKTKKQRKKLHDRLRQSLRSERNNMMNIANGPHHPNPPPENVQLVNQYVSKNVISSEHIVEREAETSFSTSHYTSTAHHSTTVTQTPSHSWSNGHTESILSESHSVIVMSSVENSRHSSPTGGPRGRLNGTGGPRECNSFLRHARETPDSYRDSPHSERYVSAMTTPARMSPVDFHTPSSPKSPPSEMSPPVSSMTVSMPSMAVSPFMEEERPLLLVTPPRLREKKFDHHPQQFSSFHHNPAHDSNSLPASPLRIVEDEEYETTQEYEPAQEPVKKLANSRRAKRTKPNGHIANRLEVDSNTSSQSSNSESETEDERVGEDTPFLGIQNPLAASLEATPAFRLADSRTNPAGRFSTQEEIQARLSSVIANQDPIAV

Consider `COc1ccc([Si](C)(C)[C@H]2[C@H](CCn3cc(CCO)nn3)O[C@@]3(C(=O)N(Cc4ccc(N5CCOC5=O)cc4)c4ccccc43)[C@@H]2C)cc1`, for which the composite z-score was 0.102 in assay [1]; 1.38 in assay [2]; -0.0158 in assay [3]; 0.44 in [4]; 0.14 in assay [5]; 1.51 in [6]. Further, the composite z-score in assay [7] is 1.07; in [9] it was 0.147; in [10], -0.236. In [8], the z-score was -3.54 (inactive).
With `CC(C)CNC(=O)[C@@]1(c2ccc([N+](=O)[O-])cc2)CC(=O)N(CC23CC4CC(CC(C4)C2)C3)[C@@H]1c1ccc(CO)cc1`, the composite z-score in assay [1] stood at 0.158; in [2], 1.83; in [3], 0.0201; in [4], 0.39; in assay [5] it was 0.994; in assay [6], 0.65. Besides, the figures for the composite z-score in [7], in assay [9] and in [10] were 1.19, -0.0554 and 0.075, respectively. Besides, in [8], the z-score was -2.51 (inactive).
For `CCCNC(=O)[C@@H]1c2ccccc2C(=O)N(Cc2ccccc2)[C@H]1c1ccc(CO)cc1`, the composite z-score in assay [1] was 0.0651; in assay [2], -0.427; in assay [3] it was -0.0861; in [4], -0.533; in assay [5] it was -0.195; in [6], 1.09. The composite z-score was 1.11 in [7], -0.115 in assay [9] and 0.132 in [10]. Besides, the z-score in assay [8] was -1.14 (inactive).
For `Cc1ccccc1C(O)C1C=CC2C(=O)N(C)C(=O)C2N1Nc1ccccc1` (stereo not given), the composite z-score in assay [1] was 0.413; in [2], 0.526; in assay [3], -0.0035; in assay [4], 0.0865; in assay [5] it was 1.22; in assay [6], 2.05. The values for the composite z-score in assay [7], in assay [9] and in assay [10] were 1.14, 0.842 and -0.0994, respectively. The z-score in assay [8] was 0.772 (inactive).
For the molecule `O=C1OCCC=C[C@H]2OC34C=CCN(Cc5ccccc5)C(=O)[C@H]3N(CCCCCO)C(=O)[C@@H]4C12` (stereo not given in full), the composite z-score in assay [1] was -0.557; in assay [2], 1.4; in assay [3], -0.175; in assay [4], -0.436; in [5], -0.765; in assay [6], 1.92. In addition, the composite z-score is 1.63 in [7], 0.0164 in assay [9] and -0.35 in assay [10]. The z-score in [8] was -0.781 (inactive).
For `CCCCC=C[C@@H](NC(=O)c1cccs1)c1ccccc1`, the composite z-score amounted to 0.144 in [1]; 0.583 in assay [2]; 0.121 in assay [3]; 0.308 in assay [4]; 1.1 in assay [5]; 0.736 in assay [6]. Further, the composite z-score in [7] was 0.858; in [9], 0.409; in assay [10], 0.913. Further, in [8], the z-score is -3.42 (inactive).
As for `CC(C)CNC(=O)[C@@]1(c2ccc([N+](=O)[O-])cc2)CC(=O)N(CC23CC4CC(CC(C4)C2)C3)[C@@H]1c1ccc(CO)cc1I`, the composite z-score is 0.483 in [1]; 0.699 in assay [2]; -0.0226 in [3]; 0.26 in assay [4]; 1.34 in [5]; 0.168 in assay [6]. Also, the results for the composite z-score in assay [7], in [9] and in [10] were 1.29, 0.283 and -0.0994, respectively. Besides, in assay [8], the z-score is -1.52 (inactive).
`CCOC(=O)C1=CCC(c2ccc(C#N)cc2)N(S(=O)(=O)c2ccc(C)cc2)C1` (stereo not given): the composite z-score in [1] was found to be 0.657; in assay [2] it was 0.359; in assay [3] it was 0.165; in assay [4] it was 0.446; in assay [5] it was 1.67; in [6], 1.32. Besides, the composite z-score in assay [7] is 1.27; in assay [9], 1.27; in assay [10] it was 0.11. Besides, the z-score in [8] is -3.85 (inactive).
For `Cc1ccc([C@H]2C(C(=O)O)=C[C@@H](C)N2S(=O)(=O)c2ccc(C)cc2)cc1`, the composite z-score in assay [1] was 0.247; in assay [2], -0.36; in [3], -0.0867; in assay [4], -0.337; in [5] it was -0.0054; in assay [6] it was 1.52. The results for the composite z-score in [7], in [9] and in [10] were 0.962, -0.882 and -0.201, respectively. Moreover, the z-score in assay [8] is -0.282 (inactive).
For `COCCOC(=O)N1C(=O)[C@@]2(c3ccccc31)[C@H](c1ccc(O)cc1)N1[C@H](c3ccccc3)[C@H](c3ccccc3)OC(=O)[C@H]1[C@@H]2C(=O)N1CCc2cc(OC)c(OC)cc2C1`, the composite z-score was 0.21 in [1]; 0.0749 in assay [2]; 0.0631 in assay [3]; 0.691 in assay [4]; 1.15 in assay [5]; 1.08 in [6]. Further, the composite z-score in assay [7] was 0.938; in assay [9], 1.05; in assay [10], -0.179. Also, the z-score in [8] was -1.47 (inactive).
Regarding `COc1ccc([Si](C)(C)[C@H]2[C@H](CCn3cc([C@H](O)c4ccccc4)nn3)O[C@@]3(C(=O)N(Cc4cccc(N5CCC5=O)c4)c4ccccc43)[C@@H]2C)cc1`, the composite z-score in assay [1] is 0.386; in [2] it was 0.238; in assay [3] it was -0.0894; in [4] it was 0.164; in assay [5] it was -0.404; in assay [6], -0.0001. For the same molecule, the composite z-score is 0.557 in assay [7], -0.0509 in [9] and -0.191 in assay [10]. Also, in assay [8], the z-score was -1.99 (inactive).
On to `Cc1ccc(S[C@]2(C(=O)NCc3ccccc3)CC(=O)N(Cc3ccccc3)[C@@H]2c2ccc(CO)cc2)cc1`, for which the composite z-score was 0.264 in assay [1]; -0.443 in [2]; -0.0165 in assay [3]; 0.793 in assay [4]; -0.338 in [5]; 1.33 in assay [6]. The composite z-score in assay [7] is 1.09; in assay [9] it was -0.0886; in assay [10] it was -0.169. Moreover, the z-score in assay [8] was -2.33 (inactive).
`O=C1O[C@@H](c2ccccc2)[C@@H](c2ccccc2)N2[C@@H](c3ccc(OCCO)cc3)[C@]3(C(=O)Nc4ccc(C#CC5=CCCCC5)cc43)[C@@H](C(=O)O)[C@H]12`: the composite z-score is 0.44 in assay [1]; 0.681 in assay [2]; -0.0158 in [3]; 0.506 in assay [4]; 1.48 in assay [5]; 1.59 in [6]. Further, the composite z-score in [7] was 1.12; in assay [9], 0.492; in assay [10], 0.0274. The z-score in [8] is 0.82 (inactive).
In the case of `CC(C)c1ccc(NN2C(C(O)c3cccc(O)c3)C=CC3C(=O)N(c4ccccc4)C(=O)C32)cc1` (stereo not given), the composite z-score in assay [1] came out at 0.0067; in assay [2], 0.422; in [3], 0.0864; in assay [4], 0.618; in assay [5], 1.57; in assay [6], 1.97. In addition, the composite z-score in [7] is 1.3; in assay [9], 1.33; in [10], 0.122. In addition, the z-score in [8] is -1.04 (inactive).
With `CN(C)C(=O)[C@@]1(CCC(=O)OC(C)(C)C)N=C(c2ccc(OCCCO)cc2)O[C@H]1c1ccccc1`, the composite z-score is 1.01 in [1]; 2.11 in assay [2]; 0.112 in assay [3]; 0.31 in [4]; -0.282 in assay [5]; 1.92 in assay [6]. In addition, the composite z-score in [7] is 1.33; in assay [9], 0.356; in [10], 0.597. For the same molecule, in [8], the z-score is -0.624 (inactive).
For `[N-]=[N+]=NCc1ccccc1[C@H]1OC(c2ccc(OCCCO)cc2)=N[C@@]1(CCS(=O)(=O)c1ccccc1)C(=O)N1CCOCC1`, the composite z-score is 0.476 in [1]; 0.525 in assay [2]; 0.221 in [3]; 1.03 in [4]; 1.63 in assay [5]; 2.18 in assay [6]. Further, the composite z-score in assay [7] is 1.16; in assay [9], 1.86; in assay [10] it was -0.0391. Also, the z-score in assay [8] was 0.51 (inactive).
`COC(=O)c1ccc(C(O)C2C=CC3C(=O)N(C)C(=O)C3N2NC(=O)OC(C)(C)C)o1` (stereo not given): the composite z-score in [1] is -0.0154; in assay [2], 0.252; in assay [3] it was 0.0942; in assay [4], 1.03; in assay [5] it was 1.48; in assay [6], 1.34. Further, the composite z-score in assay [7] is 1.29; in assay [9], 0.76; in assay [10], -0.0024. Further, the z-score in assay [8] was 0.896 (inactive).
